# From PubChem BioAssay (NCATS)
# Results filed as inconclusive are left out. Entries that show only a call come without a potency. Active and inactive are the calls of the source. The call rests on the fitted dose curve; in most records, active means well fitted curve in the direction sought with a large enough effect; inconclusive means small, poorly fitted or top-dose-only effect, or another doubt; inactive means no such curve, though single readings can be large; an effect the other way counts as inactive or inconclusive.
# Experiments:
# [1] = HEK293 18hr Apoptosis Induction qHTS against the NCATS CANVASS Library (AID 1347357)
# Method in brief: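 Luminescent caspase-3/7 signal is measured in HEK293 cells exposed for 18 hours to an 11-point concentration series; doxorubicin serves as the plate control.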
# [2] = HPAF-II 12hr Apoptosis Induction qHTS against the NCATS CANVASS Library (AID 1347358)
# Method in brief: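 Twelve-hour compound exposure of HPAF-II cells in DMEM with 10% FBS, then luminescent Caspase-Glo 3/7 detection after 15 min at room temperature; doxorubicin control.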
# [3] = HEK293 24hr Apoptosis Induction qHTS against the NCATS CANVASS Library (AID 1347359)
# Method in brief: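 HEK293 cells (500/well, DMEM + 10% FBS) were exposed to compounds in an 11-point series for 24 hours at 37 degrees C, then caspase-3/7 activity was read by Caspase-Glo DEVD luciferase luminescence after 15 min.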
# [4] = HPAF-II 18hr Apoptosis Induction qHTS against the NCATS CANVASS Library (AID 1347360)
# Method in brief: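 Apoptosis was scored as caspase-3/7 activity in HPAF-II pancreatic cancer cells treated 18 hours with an 11-point concentration series.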
# [5] = HEK293 12hr Apoptosis Induction qHTS against the NCATS CANVASS Library (AID 1347361)
# Method in brief: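 Apoptosis in HEK293 was scored as caspase-3/7 luminescence following 12 h treatment with a compound concentration series in qHTS format.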
# [6] = tested on: NAD(P)H diaphorase (Clostridium kluyveri); assay: Diaphorse counterscreen qHTS: Assay Interference Panel against the NCATS CANVASS Library (AID 1347362)
# Method in brief: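 Clostridium kluyveri diaphorase in PBS with 0.01% Tween-20 was preincubated 15 min at room temperature in the dark with compounds (11-point series). Resorufin fluorescence (ex 525/20, em 598/25) was read 5 min after adding resazurin/NADH.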
# [7] = molecular target: Luciferin 4-monooxygenase (Photinus pyralis) (UniProt P08659); assay: Firefly luciferase counterscreen qHTS: Assay Interference Panel against the NCATS CANVASS Library (AID 1347363); further: series mostly up to about 57 µM
# Chain of Luciferin 4-monooxygenase (Photinus pyralis) (P08659 whole entry, looked up): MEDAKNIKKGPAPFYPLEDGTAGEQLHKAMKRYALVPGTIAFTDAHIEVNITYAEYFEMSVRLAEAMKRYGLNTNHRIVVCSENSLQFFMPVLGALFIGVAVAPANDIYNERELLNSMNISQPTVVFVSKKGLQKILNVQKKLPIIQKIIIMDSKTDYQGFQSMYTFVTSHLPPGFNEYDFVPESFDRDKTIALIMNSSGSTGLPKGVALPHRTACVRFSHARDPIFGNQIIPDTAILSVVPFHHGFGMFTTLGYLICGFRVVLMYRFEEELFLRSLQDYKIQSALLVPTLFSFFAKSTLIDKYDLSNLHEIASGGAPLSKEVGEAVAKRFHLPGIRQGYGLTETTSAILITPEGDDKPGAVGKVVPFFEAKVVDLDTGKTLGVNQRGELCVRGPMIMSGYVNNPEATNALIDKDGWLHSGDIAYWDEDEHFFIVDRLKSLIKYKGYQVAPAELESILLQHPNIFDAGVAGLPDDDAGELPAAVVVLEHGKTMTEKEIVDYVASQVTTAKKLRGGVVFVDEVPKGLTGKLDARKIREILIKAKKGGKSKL
# Method in brief: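 Purified P. pyralis luciferase was added to compounds (11-point series) preincubated 15 min at room temperature with substrate containing 0.013 mM D-luciferin and 0.013 mM ATP; luminescence was read after 5 min.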
# [8] = KB-3-1 Cancer Cell Toxicity qHTS against the NCATS CANVASS Library (AID 1347366); further: nearly all actives have a fitted effect of over 75% in size; further: potency means the concentration at half of the fitted maximal effect
# Method in brief: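 Seed KB-3-1 cells at 500/well in DMEM with 10% FBS, add compounds, incubate 72 hr at 37C and 5% CO2, then add CellTiter-Glo and read luminescence after 10 minutes.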
# [9] = qHTS for ATAD5 Agonist screened against the NCATS CANVASS Library (AID 1347367);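 further: luciferase reporter driven by ATAD5 which rises upon DNA damage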; further: potency means the concentration at half of the fitted maximal effect
# Method in brief: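 Step one plated reporter cells and let them acclimate 5hr. Step two pinned compounds with MMS as positive and 0.46% DMSO as negative control. After 16hr incubation, fluorescence viability then luminescence were read.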
# [10] = qHTS for ATAD5 Antagonist screened against the NCATS CANVASS Library (AID 1347370); further: nearly all actives have a fitted effect of over 65% in size; further: potency means the concentration at half of the fitted maximal effect
# Method in brief: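 HEK293T-ATAD5 luc reporter, 2000 cells/well; 5hr attach; cpd + 10 uM 5-FUrd; 16hr 37C, 5% CO2. Readouts: CellTiter-Fluor fluorescence (1hr), then Amplite luciferase luminescence (30min RT).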
# [11] = J3T Cancer Cell Toxicity qHTS against the NCATS CANVASS Library (AID 1347371); further: potency means the concentration at half of the fitted maximal effect
# Method in brief: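 ATP-based cytotoxicity in canine J3T cells: 72 hr exposure at 37C, 11-point titration, CellTiterGlo luminescent detection.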
# [12] = molecular target: Nuclear receptor subfamily 1 group I member 3 (Homo sapiens) (UniProt Q14994); assay: qHTS for Constitutive Androstane Receptor (CAR) Antagonist screened against the NCATS CANVASS Library (AID 1347372); further: potency means the concentration at half of the fitted maximal effect
# Chain of Nuclear receptor subfamily 1 group I member 3 (Homo sapiens) (Q14994 whole entry, looked up): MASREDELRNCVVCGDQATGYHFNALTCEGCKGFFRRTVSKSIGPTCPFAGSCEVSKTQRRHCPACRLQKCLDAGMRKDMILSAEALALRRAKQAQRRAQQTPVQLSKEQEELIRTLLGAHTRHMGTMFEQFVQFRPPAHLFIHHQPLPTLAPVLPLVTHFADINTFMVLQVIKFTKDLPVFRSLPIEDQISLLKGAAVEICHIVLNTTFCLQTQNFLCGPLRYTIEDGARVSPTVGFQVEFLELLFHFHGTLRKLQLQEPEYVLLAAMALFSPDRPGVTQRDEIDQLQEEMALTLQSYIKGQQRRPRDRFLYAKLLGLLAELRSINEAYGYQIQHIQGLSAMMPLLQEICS
# Method in brief: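 Cells were seeded and left 4hr to attach, then received compound at 11 concentrations and 50 nM CITCO. Following 24hr incubation, fluorescence viability and luciferase luminescence were read sequentially.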
# [13] = molecular target: Nuclear receptor subfamily 1 group I member 3 (Homo sapiens) (UniProt Q14994); assay: qHTS for Constitutive Androstane Receptor (CAR) Agonist screened against the NCATS CANVASS Library (AID 1347373);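 further: every well also contained 1.5 µM PK11195 alongside the test compound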
# Method in brief: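 In an 11-point concentration series, compounds were incubated 24hr with HepG2 cells carrying hCAR and a CYP2B6-2.2kb reporter, with PK11195 at 1.5uM final. A CellTiter-Fluor viability read preceded the ONE-Glo luminescence read.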
# [14] = qHTS for Hypoxia signaling pathway (HIF-1) agonists against the NCATS CANVASS Library (AID 1347375)
# Method in brief: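 An HRE-beta-lactamase ME-180 line is exposed for 17 h to an 11-point compound series, then read by CCF4-AM FRET. Cytotoxicity is measured in parallel in the same wells with CellTiter-Glo, and autofluorescence is checked separately.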
# [15] = 10-beta competent E. coli microbial cell viability qHTS against the NCATS CANVASS Library (AID 1347376); further: series mostly up to about 46 µM
# Method in brief: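 Overnight 37C exposure of 10-beta E. coli (0.2 OD) to an 11-point concentration series; ATP-based luminescence after 20 min room-temperature reagent incubation; daunomycin as control.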
# [16] = qHTS for Inflammasome Signaling Inhibitors: IL-1-beta AlphaLISA screen against the NCATS CANVASS Library (AID 1347379);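 further: human THP-1 cells primed with LPS then triggered with ATP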
# Method in brief: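 THP-1, 1 hr compound pre-incubation, then LPS 250 ng/mL + ATP 1.25 mM (final); 16 hr total with compound; IL-1B AlphaLISA, ex 680/em 615 nm; 11-point qHTS, up to 57.5 uM final.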
# [17] = Inflammasome Signaling qHTS Counterscreen: IL-1-beta AlphaLISA counterscreen against the NCATS CANVASS Library (AID 1347381);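 further: cell-free check with purified IL-1β in medium and no THP-1 cells; series mostly up to about 57 µM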
# Method in brief: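 Here, no cellular stimulation occurs; compounds in an 11-point series meet 4 pg purified IL-1-beta directly. Bead-based AlphaLISA detection follows (1 h acceptor/antibody, then 30 min donor, dark, room temperature), with excitation at 680 nm.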
# [18] = Cytotoxicity qHTS for assessment of Hepg2 cells membrane integrity screened against the NCATS CANVASS Library (AID 1347387)
# Method in brief: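 Membrane damage in HepG2 monolayers was estimated from released LDH, measured with CytoTox-ONE (ex 560/em 590 nm), after 5 hr treatment across 0.59 nM - 46 uM final.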
# [19] = qHTS for activators of dead-cell proteases activity screened against the NCATS CANVASS Library (AID 1347392);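 further: luminescence from protease leaking out of membrane-damaged cells cleaving impermeant substrate; rising signal means more cytotoxicity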
# Method in brief: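 Cytotoxicity in HepG2 cells was assessed by released protease cleaving AAF-aminoluciferin, with luminescence as signal. Exposure lasted 5 h at 37C across an 11-point series.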
# [20] = Viability qHTS for inhibitors of the SERCaMP assay screened against the NCATS CANVASS Library (AID 1347400); further: nearly all actives have a fitted effect of over 70% in size; further: potency means the concentration at half of the fitted maximal effect
# Method in brief: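 Measures loss of viability in SERCaMP reporter SH-SY5Y cells treated for 48 h with compounds; luminescent ATP detection by CellTiter-Glo.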
SMILES,Potency [1],Potency [2],Potency [3],Potency [4],outcome [5],Potency [6],Potency [7],Potency [8],Potency [9],Potency [10],Potency [11],Potency [12],Potency [13],outcome [14],outcome [15],Potency [16],outcome [17],outcome [18],Potency [19],Potency [20]
CC(C)[C@]12CC[C@@]3(C)[C@H](C)CC[C@H](O)[C@@]3(CC1)c1cc3c(cc12)[nH]c1ccccc13,inactive,inactive,inactive,inactive,inactive,inactive,inactive,inactive,inactive,inactive,inactive,inactive,inactive,inactive,inactive,inactive,inactive,inactive,inactive,inactive
COC12OC1(C13OC1(OC)C(=O)c1cc4cc(C)oc(=O)c4c(O)c1C3O)C(O)c1c(cc3cc(C)oc(=O)c3c1O)C2=O (stereo not given),inactive,inactive,inactive,inactive,inactive,inactive,inactive,inactive,inactive,inactive,inactive,inactive,inactive,inactive,inactive,inactive,inactive,inactive,inactive,inactive
C/C=C(/C)c1c(Cl)c(O)c(C)c2c1Oc1c(Cl)c(O)c(Cl)c(C)c1C(=O)O2,inactive,inactive,inactive,inactive,inactive,inactive,inactive,inactive,inactive,inactive,,inactive,inactive,inactive,inactive,inactive,inactive,inactive,inactive,inactive
COc1ccc2[nH]c3c(c2c1)CCN1C[C@H]2C[C@@H](OC(=O)c4cc(OC)c(OC)c(OC)c4)[C@H](OC)[C@@H](OC)[C@H]2C[C@H]31,inactive,inactive,inactive,inactive,inactive,,inactive,,inactive,6.6 µM (active),inactive,inactive,,inactive,inactive,inactive,inactive,inactive,inactive,inactive
CCC(=O)CCCCC[C@@H]1NC(=O)[C@H]2CCCCN2C(=O)[C@H](C(C)C)NC(=O)[C@H](Cc2cn(OC)c3ccccc23)NC1=O,inactive,inactive,inactive,inactive,inactive,inactive,inactive,7.43 µM (active),3.31 µM (active),inactive,11.8 µM (active),11.7 µM (active),inactive,inactive,inactive,,inactive,inactive,inactive,15.2 µM (active)
CC(C)=CCC[C@]12c3cc4c(cc3CC[C@@]1(C)[C@H](C)CC[C@@H]2O)[nH]c1ccccc14,inactive,inactive,inactive,inactive,inactive,inactive,inactive,inactive,inactive,inactive,inactive,inactive,inactive,inactive,inactive,inactive,inactive,inactive,inactive,inactive
C=C[C@@]1(C)CC[C@@H]([C@H](C)C(=O)/C=C/C(C)(C)O)O1,inactive,inactive,inactive,inactive,inactive,inactive,inactive,,inactive,,23.5 µM (active),inactive,,inactive,inactive,,inactive,inactive,inactive,
C/C=C(/C)c1cc(O)c(C)c2c1Oc1cc(O)cc(C)c1C(=O)O2,inactive,inactive,inactive,inactive,inactive,inactive,inactive,inactive,inactive,,inactive,inactive,inactive,inactive,inactive,inactive,inactive,inactive,inactive,inactive
C[C@]12CC[C@]3(C1)[C@H](CC2=O)C[C@@H](OC(=O)c1ccccc1)[C@H]1[C@](C)(C(=O)O)CCC[C@@]13C,inactive,inactive,inactive,inactive,inactive,inactive,inactive,18.7 µM (active),inactive,inactive,inactive,,inactive,inactive,inactive,inactive,inactive,inactive,inactive,
O=c1cc(-c2ccc(O)c(O)c2)oc2cc(O[C@@H]3O[C@H](CO)[C@@H](O)[C@H](O)[C@H]3O)cc(O)c12,inactive,inactive,inactive,inactive,inactive,,inactive,,inactive,inactive,inactive,inactive,inactive,inactive,inactive,inactive,inactive,inactive,inactive,inactive
C=CC(CCCCC)C1C(=O)NC(=O)C1C(=O)C1C2C(C)CC(C(=O)O)CC2CC1(O)C(=O)/C=C/C (stereo not given),inactive,inactive,inactive,inactive,inactive,inactive,inactive,inactive,inactive,inactive,inactive,inactive,inactive,inactive,inactive,inactive,inactive,inactive,inactive,inactive
